Screens (PubChem)
ELG1 repair inh: inhibitors of ELG1-dependent DNA repair in HEK293T cells | HEK293T ELG1-luciferase reporter, luminescence, 16 h; DNA damage induced by 5-fluorouridine | Potency, µM (titrated, usually from 46.1 µM), actives largely listed as inhibitors | 330,000 tested, 2.3% active | AID 504467; further: nearly all actives have a fitted effect of over 55% in size
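DMSO vehicle served as the neutral condition. Each well held 2,000 cells given 5-fluorouridine plus compound; after 16 hr at 37 °C/5% CO2, ONE-Glo was added and luciferase measured 30 min later.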
Giardia killer: kills Giardia lamblia; Giardia lamblia trophozoite viability; activity change, % at 7.66 µM, hits read low; 340,000 tested, 0.15% active; AID 540267; in the data active means activity change below about -80%; inconclusive means between about -30% and that limit;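 further: parasites exposed to compound for two days anaerobically before the ATP read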
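Luminescence from cellular ATP indicates surviving trophozoites (100 cells/well) following 48 hrs anaerobic compound treatment at 37 deg C; signal develops 15-30 min at room temperature.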
Coupling enz: coupling enzyme interference in Giardia aldolase counter-screen | coupling enzyme system counterscreen, AmpLite Red fluorescence | activity change, negative = inhibition, % at 58.2 µM, hits read low | 290,000 tested, 0.67% active | AID 2472; in the data active means activity change below about -30%
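Fluorescence at 525 nm excitation and 598 nm emission measured inhibition of the coupled detection system without aldolase. Compounds (at 57.5 uM final) were preincubated 10 min at room temperature with coupling enzyme reagent before a 20 min substrate/AmpLite Red step.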
Sfp inh: Sfp phosphopantetheinyl transferase inhibition. Potency, µM, usual class: inhibitors. 310,000 tested, 3.5% active. AID 1490. Biochemical Sfp PPTase activity, qHTS. Q9F4F7;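 further: the enzyme is Sfp with the accession as filed and its product quenches rhodamine fluorescence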
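Buffer: 50 mM Hepes-Na pH 7.6, 10 mM MgCl2, 0.01% Nonidet P-40, 0.01% BSA. Enzyme 15 nM, pre-exposed to compound 15 min; substrates then added and fluorescence change tracked over 30 min.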
Large screens that a line does not name were inactive; ! = a repeat was not active. The list is not random: actives were taken first. Their share in the collection is about 5.5%. Unless noted, the call rests on the fitted dose curve; in most records, active means well fitted curve in the direction sought with a large enough effect; inconclusive means small, poorly fitted or top-dose-only effect, or another doubt; inactive means no such curve, though single readings can be large; an effect the other way counts as inactive or inconclusive.

COCCOC(=O)C1=C(C)NC(=S)NC1/C=C/c1ccccc1 (configuration not stated)	ELG1 repair inh 5.8µM, Sfp inh inconclusive
O=C(CCSc1nc(-c2ccc3c(c2)OCO3)cc(C(F)(F)F)n1)NCc1ccco1	ELG1 repair inh inconclusive, Sfp inh 40µM
Cc1ccc(/C=N/NC(=O)Cn2cnc3c2c(=O)n(C)c(=O)n3C)s1	none
CC1CCC2C(=O)N3C(CCC(C)[C@H]3c3cccc(N4CCCC4=O)c3)C(=O)N2C1c1cccc(N2CCCC2=O)c1 (some centres not stated)	none (no result: ELG1 repair inh, Giardia killer)
Cc1cc(-c2csc(N)n2)c(C)n1Cc1ccco1	Sfp inh 50µM
Cc1ccc(C)c(N2CCN(C(=O)c3ccc(CS(=O)Cc4ccc(Cl)cc4)o3)CC2)c1 (configuration not stated)	ELG1 repair inh 15µM
O=C1C(Cl)=C(NCC2CCCO2)C(=O)N1c1ccccc1 (configuration not stated)	ELG1 repair inh inconclusive
Cc1cc(NC(=O)c2ccc3c(c2)OCCO3)no1	ELG1 repair inh inconclusive, Giardia killer -80
CCOc1cc(/C=C(\C#N)C(=O)Nc2cccc(C(=O)O)c2)ccc1OCc1ccccc1Cl	ELG1 repair inh inconclusive, Sfp inh inconclusive
CCC(C)c1ccccc1NC(=O)COC(=O)c1ccc2[nH]c3c(c2c1)CCCC3 (configuration not stated)	ELG1 repair inh 21µM
CCC1CCCCN1C(=O)CSc1nc2c([nH]c3ccccc32)c(=O)n1C (configuration not stated)	ELG1 repair inh 23.1µM
COCc1c(C#N)c(NCCc2ccccc2)nc(C)c1[N+](=O)[O-]	ELG1 repair inh inconclusive
c1nc(NCc2ccc3c(c2)OCO3)c2cc(-c3ccoc3)ccc2n1	ELG1 repair inh 1.6µM (no result: Coupling enz, Sfp inh)
CC(/C=N/NC(=O)Cc1cccn1C)=C\c1ccco1	Sfp inh 40µM
Cc1sc(NC(=O)C2CSC3(C)CCC(=O)N23)nc1-c1ccc(F)cc1 (configuration not stated)	ELG1 repair inh 18µM
COc1ccc(Nc2nnc(SCc3cc(=O)n4ccsc4n3)s2)cc1	Sfp inh 56µM
COc1ccc(-c2ccc(CCC(=O)O)n2-c2ccccc2O)cc1	Sfp inh 79µM
CC(C)CCNC(=O)C1CC2Cn3c(nc4cc(Cl)c(Cl)cc43)C2N1C (configuration not stated)	none (no result: ELG1 repair inh, Coupling enz, Sfp inh)
O=C(NCCN1CCCCC1)c1ccc(/C=N/O)nc1	none
COC(=O)c1sc(=S)n(-c2cccc(Cl)c2)c1N	Sfp inh 32µM
CCOc1ccc(NC(=O)CN(C)C(=O)C2=COCCO2)cc1OCC	none (no result: Coupling enz, Sfp inh)
Cc1nc2ccccc2c2oc(C(=O)N3CCN(C4CCCCC4)CC3)cc12	ELG1 repair inh 7.31µM
CCCCCCC#CC1C=CC(OC(=O)OCC)C(COC(=O)OCC)O1 (configuration not stated)	none (no result: ELG1 repair inh, Giardia killer)
Cc1c(N2C(=O)/C(=C/c3ccc(N(C)C)cc3)N(C)C2=S)c(=O)n(-c2ccccc2)n1C	none (no result: ELG1 repair inh, Coupling enz, Sfp inh)
CN1C2CCC1/C(=C\c1ccc(F)cc1)C(=O)/C2=C/c1ccc(F)cc1	ELG1 repair inh 18µM
COc1ccc(NC(=O)c2sc3nc(N4CCOCC4)c4c(c3c2N)CC(C)(C)OC4)c(OC)c1	ELG1 repair inh inconclusive (no result: Coupling enz)
COc1cc2nc3c(c([Si](C)(C)C(C)(C)C)c2cc1OC)Cn1c-3cccc1=O	Coupling enz -42, Sfp inh 79µM (no result: ELG1 repair inh, Giardia killer)
Cc1ccc(S(=O)(=O)N2CCCCC2)cc1C(=O)OC1CCCCC1=O (configuration not stated)	none (no result: Coupling enz, Sfp inh)
CCCC(=O)Nc1nc2ccc(OCC)cc2s1	ELG1 repair inh inconclusive
CC(=O)NC1C(c2nc3ccccc3s2)=C(c2ccccc2)C(=O)N1c1ccc(C)cc1 (configuration not stated)	ELG1 repair inh inconclusive
COCCNC(=O)c1ccc2c(c1)NC(=O)CS2	none
O=C(NC(=S)Nc1ccccc1[N+](=O)[O-])c1ccco1	ELG1 repair inh inconclusive, Sfp inh 56µM
CCOC(=O)c1sc(NC(=O)Nc2ccccc2)cc1C	ELG1 repair inh inconclusive, Giardia killer inconclusive, Sfp inh 35µM
Cc1cc(C(=O)Cn2nc(C(=O)O)c3ccccc3c2=O)c(C)n1-c1ccccc1	ELG1 repair inh inconclusive, Giardia killer inconclusive
Cc1ccc(-c2ccc(CCC(=O)O)n2-c2ccc(C(=O)O)cc2)cc1	Sfp inh 56µM
CCC(=O)N1CCC2(CC1)Oc1ccc(F)cc1C(=O)C21CC(c2ccc(Cl)cc2)=NO1 (configuration not stated)	none
O=c1[nH]n(-c2ccccc2)c(=O)cc1Cl	none (no result: ELG1 repair inh, Coupling enz, Sfp inh)
O=C(CSc1ncn[nH]1)c1ccc2c(c1)OCCO2	ELG1 repair inh inconclusive, Sfp inh inconclusive
O=C(N/N=C/c1ccncc1)c1cccc(S(=O)(=O)Nc2ccc(Cl)cc2)c1	Sfp inh 56.2µM
CC1CC(C)(C)NC(=S)S1 (configuration not stated)	Sfp inh 50µM
O=C(NCc1ccccc1C(F)(F)F)c1cccc2c1C(=O)c1ccc(N3CCOCC3)cc1S2(=O)=O	ELG1 repair inh 5.2µM, Giardia killer inconclusive (no result: Coupling enz, Sfp inh)
COc1ccccc1NS(=O)(=O)c1ccc(C)c(NC(=O)NC2CCCCC2)c1	ELG1 repair inh inconclusive
C/C(=N\Nc1ncc(Cl)cc1Cl)c1ccc(OC(F)F)cc1	ELG1 repair inh inconclusive, Sfp inh 56µM
Cc1sc2nc(-c3cccs3)nc(N3CCCN(C)CC3)c2c1C	ELG1 repair inh inconclusive, Sfp inh 56µM (no result: Giardia killer)
O=c1[nH]c2ccc(NC(=S)Nc3ccc(Cl)cc3Cl)cc2[nH]1	none
Cc1ccccc1Oc1cc(-n2ncc(Cl)c(Cl)c2=O)ncn1	ELG1 repair inh 5.8µM
N=c1c2c(n(Cc3ccccc3)c3c1CCC3)CCC2	ELG1 repair inh 2.91µM
Nc1ccc(S(=O)(=O)N2CCOCCOCCOCCOCCOCC2)cc1	none
COc1ccc(/C=N/NC(=O)c2ccc(O)cc2)cc1CN1CCCc2ccccc21	Giardia killer inconclusive
CC(=O)c1cccc(OCC(=O)Nc2ccccc2N2CCOCC2)c1	ELG1 repair inh inconclusive (no result: Coupling enz, Sfp inh)
Cc1[nH]n(-c2ncc(-c3ccccc3)s2)c(=O)c1C(c1ccc(Br)cc1)C(C#N)C#N (configuration not stated)	ELG1 repair inh inconclusive, Sfp inh 56.2µM
COC(=O)C1=C(C)OC(N)=C(C#N)C1c1ccccc1F (configuration not stated)	ELG1 repair inh inconclusive
CC(C)(C)C(=O)[C@@H]1[C@@H]2C(=O)N(c3ccc4c(c3)OCCO4)C(=O)[C@@H]2C2c3ccccc3C=CN21 (some centres not stated)	Coupling enz -30
CC(=O)c1ccc(NC(=O)C(C)O/N=C(\N)c2ccccc2)cc1 (configuration not stated)	none (no result: Coupling enz, Sfp inh)
CC(=O)C1=C(C)NC(SCSc2ccccc2)=C(C#N)C1c1cccnc1 (configuration not stated)	none
CCOc1cccc(CNc2ccc(O)cc2)c1OCc1ccc(Cl)cc1	ELG1 repair inh inconclusive, Coupling enz -51, Sfp inh 45µM
N#Cc1cc2c(=O)n3ccccc3nc2n(Cc2ccco2)c1=NC(=O)c1ccco1	Sfp inh 40µM
Oc1ccc(/C=N/Nc2nc(N3CCCC3)nc(N3CCCC3)n2)cc1O	Sfp inh 20µM
Cc1c(NC2=C(Cl)C(=O)N(c3ccccc3Cl)C2=O)c(=O)n(-c2ccccc2)n1C	Sfp inh 50µM
CNS(=O)(=O)c1cc(NC(=O)c2cncn2-c2ccccc2)ccc1C	none
COc1ccc(-c2nc(-c3ccc(C(=O)O)cc3)no2)cc1	none (no result: ELG1 repair inh, Coupling enz, Sfp inh)
CCCNC(=O)OC[C@@H]1O[C@H](CCO/N=C(\C)CCC(=O)OC[C@@H]2O[C@H](C#Cc3ccccc3)C=C[C@@H]2Oc2ccc(C)cc2)C=C[C@@H]1Oc1ccc(OC)cc1	none (no result: ELG1 repair inh, Giardia killer)
CC[C@H]1c2[nH]c3ccccc3c2C[C@H]2C(=O)N(c3ccc(F)cc3)C(=O)N21	ELG1 repair inh 7.3µM, Giardia killer inconclusive (no result: Coupling enz, Sfp inh)
